The list is not random: actives were taken first. Their share in the collection is about 3.4%.
FBW7 activator: activators of human E3 ligase FBW7; AlphaScreen FBW7–phospho-cyclin E peptide binding, activator screen; normalized activity (activation), % at 26.1 µM; actives 0.13% (n = 650,000); AID 1259310; in the data active = normalized activity above about 1.9%;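 note: purified mutant Fbw7 with reduced substrate affinity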
MITF primary: blocks human microphthalmia-associated transcription factor | O75030 | AlphaScreen MITF homodimerization, bead proximity signal | inhibition, % at 2.6 µM | actives 0.91% (n = 650,000) | AID 1259374; in the data active = inhibition above about 50%;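 note: 0% = vehicle wells with protein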
GPR151 ag: activators of human GPR151; actives 1% (n = 650,000); Q8TDV0; AID 1508602; activation, % at 11.2 µM; PathHunter beta-arrestin GPR151 cells, luminescence; in the data active = activation above about 4.9%;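 note: 0% = median of compound wells and 100% = cells with positive control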
Target sequence (Q8TDV0 whole entry, looked up): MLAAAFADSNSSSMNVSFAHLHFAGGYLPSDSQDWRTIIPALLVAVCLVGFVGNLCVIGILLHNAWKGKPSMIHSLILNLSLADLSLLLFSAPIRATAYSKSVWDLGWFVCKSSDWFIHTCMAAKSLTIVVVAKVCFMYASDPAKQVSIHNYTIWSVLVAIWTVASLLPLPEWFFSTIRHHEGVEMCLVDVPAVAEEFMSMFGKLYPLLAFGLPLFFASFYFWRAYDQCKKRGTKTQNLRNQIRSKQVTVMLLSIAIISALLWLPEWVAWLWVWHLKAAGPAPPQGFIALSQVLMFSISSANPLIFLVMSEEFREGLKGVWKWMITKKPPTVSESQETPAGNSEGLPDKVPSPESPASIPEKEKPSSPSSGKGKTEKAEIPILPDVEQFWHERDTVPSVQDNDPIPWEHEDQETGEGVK
TEAD-YAP block: TEAD-YAP interaction inhibition. inhibition, % at 9.12 µM. HEK-TIYL cells, TEAD-Gal4/YAP UAS-luciferase luminescence. actives 1.4% (n = 640,000); in the data active = inhibition above about 32%;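 note: 0% = median of test compound wells and 100% = reference inhibitor wells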
The depositor's hits bear a star; . = not tested or not shown.

SMILES | FBW7 activator | MITF primary | GPR151 ag | TEAD-YAP block
Cc1cc(Cn2cnc3ccccc32)c(C)cc1Cn1cnc2ccccc21 | 0 | 8 | 0 | 36*
CCCNC(=O)c1cnc(-c2ccc(N3CCOCC3)nc2)s1 | 0 | 1 | 0 | 0
CC(=O)NC(c1ccccc1)c1cc(Cl)c2cccnc2c1O (stereo not drawn) | 0 | 63* | 0 | 76*
COC1COC(=O)C/C=C/[C@H](C)[C@H](OC)COC(=O)[C@@H]2CCCN2C(=O)C/C=C/[C@H]1C (stereo partly drawn) | 0 | -17 | 0 | .
CC(=O)c1cccc(NC(=O)Nc2cccnc2)c1 | 0 | 6 | 0 | 33*
COCCNc1ccc2ncc(-c3cccc(NC(C)=O)c3)n2n1 | 0 | 6 | 0 | 56*
COc1ccc(S(=O)(=O)N(CCc2ccccc2)CC(=O)Nc2ccc(C)cc2C)cc1 | 0 | -5 | 2 | 2
CCOc1ccc(S(=O)(=O)N2CCN(CC)CC2)cc1C | 0 | 1 | 1 | 2
O=C(Nc1ccccc1Br)c1cc(S(=O)(=O)N2CCN(c3ccccc3F)CC2)ccc1F | 1 | 11 | -1 | 9
O=[N+]([O-])c1ccc(OCCCn2cncn2)cc1 | 0 | -2 | 3 | 11
CC(C)CNc1nccn2c(-c3cccc(O)c3)cnc12 | 0 | -2 | 0 | -6
c1cn(-c2ccc(Nc3nc(Nc4ccc5c(c4)OCO5)c4ncn(-c5ccsc5)c4n3)cc2)cn1 | 0 | 13 | -1 | 53*
O=C(Cc1cn2ccsc2n1)N/N=C/c1ccc(O)c(O)c1O | -1 | 78* | 0 | -4
COc1ccc([N+](=O)[O-])cc1NC(=O)c1sc2ncnc(N3CCc4ccccc4C3)c2c1C | 0 | 2 | 0 | -4
CCN(c1cccc(C)c1)S(=O)(=O)c1ccc2c(c1)oc(=O)n2C | 0 | 4 | 0 | 44*
COc1ccc(-c2nc(C(N)=O)c3[nH]c(=O)n(-c4cccc(C)c4)c3n2)cc1 | 1 | 15 | 0 | 58*
NS(=O)(=O)c1ccc(CCNC(=O)c2ccc(C#CC3(O)CCCCC3)cc2)cc1 | 0 | 16 | -1 | 45*
CC(=O)Nc1ccc(Nc2nc(-c3ccc(N4CCOCC4)nc3)nc3c2ncn3-c2ccsc2)cc1 | 0 | 4 | -2 | 43*
COc1ccc(CN2CCN(C(=O)c3cccnc3)CC2)c(OC)c1OC | 0 | 32 | 1 | 10
Nc1nnc(CC(=O)N2CCCCC2)s1 | 2.1* | 12 | -1 | 5
O=C(N/N=C/c1ccc(O)cc1)c1cc(Br)ccc1O | 0 | 3 | -2 | 11
O=C(Nc1ccc(Br)cc1)c1cccc(S(=O)(=O)NCc2ccccc2)c1 | 0 | -1 | 3 | 41*
COc1ccc(C2C(C#N)=C(N)Oc3c2sc2ccccc32)c2ccccc12 (stereo not drawn) | 0 | 12 | -1 | 3
CCCOC(=O)c1cccc(NC(=O)COc2ccccc2Cl)c1 | 0 | 4 | -2 | 45*
COc1ccc(OC)c(CN2CCN(C(=O)c3c(OC)cccc3OC)CC2)c1 | 0 | 32 | 1 | 1
SMILES | FBW7 activator | MITF primary | GPR151 ag | TEAD-YAP block
O=[N+]([O-])c1cc2c(c(CN(Cc3ccco3)S(=O)(=O)c3ccccc3F)c1)OCOC2 | 0 | -1 | 1 | 47*
CCOC(=O)c1sc2ncnc(Nc3ccc(C)cc3C)c2c1C | 0 | 4 | 0 | 55*
COc1ccc(C(=O)Nn2c(SCc3cccnc3)nc3ccccc3c2=O)cc1 | 0 | -14 | -1 | 66*
N=C1C(c2nc3ccccc3s2)=C(O)CN1/N=C/C=O | 0 | 1 | 1 | 2
CCCN(CCC)CCCNC(=O)C(=O)Nc1ccc(C)cc1 | 0 | 5 | 0 | 3
COc1cccc(C2Nc3ccc(C(=O)O)cc3C3C=CCC32)c1 (stereo not drawn) | -2 | 65* | 0 | 6
CC(Nc1cnn(C23CC4CC(CC(C(=O)O)(C4)C2)C3)c(=O)c1Cl)c1ccccc1 (stereo not drawn) | 0 | 2 | -1 | 1
CCN(CC)c1ccc(/C=N/Nc2ncnc3nc[nH]c23)cc1 | 0 | 1 | -3 | 76*
COc1cccc(/C=N/Nc2nnc3c(n2)[nH]c2ccccc23)c1 | 0 | 17 | 0 | -31
Cc1cccc(C(=O)NCc2nnc(SCC(=O)N3N=C(c4cccs4)CC3c3ccc(F)cc3)n2CCc2ccccc2)c1 (stereo not drawn) | 1 | 2 | -2 | -3
C#CC(C)(C)N1CCC(=O)C(C)C1 (stereo not drawn) | 0 | 2 | 0 | -5
CCOc1ccc(CN2CCN(Cc3ccccc3OC)CC2)cc1 | 0 | 44 | 1 | 9
Cc1cc(C)n2c(Br)c(CSc3nc4ccccc4[nH]3)nc2n1 | 0 | 14 | 0 | -8
COC(=O)c1sc2nc3c(c(-c4cccs4)c2c1N)CCC3 | 1 | -4 | 1 | 2
O=C(c1n[nH]c2c1CCCC2)n1ccnc1 | 0 | 10 | 1 | 54*
O=C(CSc1nnnn1C1CC2CCC1C2)Nc1ccnc2ccccc12 (stereo not drawn) | 0 | 16 | 0 | 61*
Cc1ccc(-c2c3c(nc4sc(C(N)=O)c(N)c24)CCCC3)o1 | 0 | 55* | 0 | 6
CCCOC(=O)CSC1=C(C#N)C(c2cccc(Cl)c2)CC(=O)N1 (stereo not drawn) | 0 | 2 | 0 | 62*
O=C(Nc1cccc(-c2ccc(N3CCCCCC3)nn2)c1)c1cccs1 | 0 | -6 | -1 | -42
COc1ccc(Br)cc1/C=C1\N=C(c2ccc(C(C)(C)C)cc2)OC1=O | 0 | 2 | 2 | -1
Cc1ccc(/C=N/Nc2nnc(Cc3ccccc3)c(=O)[nH]2)o1 | 0 | 12 | 1 | 7
COc1ccc(NC(=O)CN(C)S(=O)(=O)c2cccc3cnccc23)cc1OC | 0 | 27 | 0 | 42*
O=C(Nc1ccc(N2CCOCC2)cc1)c1csc(N2CCC(N3CCOCC3)CC2)n1 | 0 | 0 | 0 | -24
O=C(c1ccc2c(=O)n(-c3ccccc3F)c(=S)[nH]c2c1)N1CCCCC1 | 0 | -4 | -1 | 33*
COc1ccc(C(=O)n2c(=S)nc3ccccn32)cc1 | 0 | 9 | -1 | 74*
SMILES | FBW7 activator | MITF primary | GPR151 ag | TEAD-YAP block
COc1ccc(C=Nc2ccc(S(=O)(=O)Nc3cc(OC)ncn3)cc2)cc1 | 1 | -12 | 1 | -1
Cc1ccnc(NC(c2ccc(F)cc2)c2ccc3cccnc3c2O)c1 (stereo not drawn) | -2 | 17 | -1 | 73*
Cc1cc(Cl)c(OCCCN2CCOCC2)c(Br)c1 | 0 | 28 | -1 | -7
Cc1cc(C)nc(Nc2ccc(Nc3ccccc3)cc2)n1 | 0 | 7 | -2 | 33*
CC(Sc1nnc(-c2ccc(C(C)(C)C)cc2)o1)C(=O)Nc1nccs1 (stereo not drawn) | -1 | 50 | 3 | 52*
O=C(NC1CC1)c1ccc(-c2cnc3c(NC4CCC(O)CC4)nccn23)cc1 (stereo not drawn) | 0 | -8 | -1 | 51*

High-throughput results deposited in PubChem by The Scripps Research Institute Molecular Screening Center.
